# Measured values reported in PubChem BioAssay (Tox21).
# Inconclusive results are not listed. A call without a number means that no potency is given here. Active and inactive are the calls of the source. Calls follow the shape of the dose curve; as a rule, active = well fitted cell-killing curve with a large enough effect in the repeat runs; inconclusive = weak or mixed curves, or effect the other way; inactive = flat fitted curve, though single readings scatter.
# What was measured:
# [1] = cAMP Responsive Elements (CRE) small molecule antagonists, cell-based qHTS assay: qHTS cell viability counter screen (AID 2060913); also: nearly all actives have a fitted effect of over 40% in size
# How it was run: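 Steps: cells plated and held 18 hrs at 37 C/5% CO2; compounds and NKH477 (0.25 uM final) added; 3 hrs incubation; reporter substrate read; CellTiter-Glo added to measure cytotoxicity by luminescence.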
# [2] = cAMP Responsive Elements (CRE) small molecule agonists, cell-based qHTS assay: qHTS cell viability counter screen (AID 2060914);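 also: viability read after 3 h of compound exposure; nearly all actives have a fitted effect of over 50% in size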
# How it was run: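 Cells are seeded and incubated 18 h, treated with compounds in DMSO for 3 h, read for the bla reporter, then given CellTiter-Glo; luminescence is measured after 30 min at room temperature.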
SMILES,Potency [1],Potency [2]
Cc1ccc2sc3cccc(C)c3c2c1,inactive,inactive
CC1=CC(=O)CC(C)(C)C1,inactive,inactive
C=C(C#N)C(=O)OCC,inactive,inactive
O=C(O)COc1ccc2ccccc2c1,inactive,inactive
COC(=O)/C=C(/C)N,inactive,inactive
COC(=O)Nc1ccc(Cl)c(Cl)c1,inactive,inactive
C1CCN2C[C@@H]3C[C@@H](CN4CCCC[C@@H]34)[C@H]2C1,inactive,inactive
CCN(CC)CCOC(=O)c1ccc(N)cc1,inactive,inactive
N#CCN(CC#N)CCN(CC#N)CC#N,inactive,inactive
c1cc2c3c(c1)ccc1cccc(c13)C2,inactive,inactive
c1ccncc1,inactive,inactive
Cc1c(Cl)cccc1[N+](=O)[O-],inactive,inactive
O=C1NC(=O)[C@@H]2CC=CC[C@H]12,inactive,inactive
CCOC(=O)Cn1cccc1-c1nc(-c2ccc(OC)cc2)c(-c2ccc(OC)cc2)s1,inactive,inactive
Cc1cccc2c1cc1ccc3cccc4ccc2c1c34,inactive,inactive
O=S(=O)(O)C(F)(F)F,inactive,inactive
